In PubChem BioAssay (NCATS):
Results filed as inconclusive are left out. Activity calls are given as the source filed them. Unless noted, calls follow the shape of the dose curve; as a rule, active = well fitted curve in the direction sought with a large enough effect; inconclusive = small, poorly fitted or top-dose-only effect, or another doubt; inactive = no such curve, though single readings can be large; an effect the other way counts as inactive or inconclusive.

Experiments:
[1] = molecular target: Cytochrome P450 1A2 (Homo sapiens) (UniProt P05177); assay: p450-cyp1a2 (AID 410; calls by dose curve; also: potency is read from the fitted curve at half-maximal effect;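 as to activity change, negative = inhibition: -100% = full effect of reference inhibitor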)
Method in brief: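 Human CYP1A2 (20nM) demethylated Luciferin-ME at its Km (100uM) in 100mM KPO4. After 10 min compound preincubation, NADPH regeneration ran the reaction 60 min at room temperature. Luciferin was read by luminescence, normalized to 57 uM furafylline.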

[2] = Stat Signaling Pathway (AID 446; active = well fitted curve in either direction with a large enough effect, not every such curve was filed as active;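 also: ME-180 cervical cancer cells given 40 pM IL-6 alongside compound; SIE-controlled beta-lactamase reporter measured as 460/530 nm FRET emission ratio; % is scaled to controls: 0 for no effect and ±100 for the full control effect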); details: ME-180 SIE beta-lactamase reporter, IL-6 stimulated, 5 h; at 17.2 µM (top of the series) unless noted
Method in brief: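 IL-6/STAT signaling read in ME-180 cells via an SIE beta-lactamase reporter. Stimulus was 40 pM IL-6 (its AC50) for 5 hrs, so both activation and inhibition register.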

[3] = molecular target: 3',5'-cyclic-AMP phosphodiesterase 4B (Homo sapiens) (UniProt Q07343); assay: qHTS Assay for Inhibitors of PDE-IV (AID 607; active = well fitted activation curve with a large enough effect in the main read-out, with a control signal flat, not every such curve was filed as active; also: % of control where 0% means no effect)
Method in brief: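 Live HEK293 cells with a modified cyclic nucleotide-gated (CNG) channel report intracellular cAMP via membrane-potential dye fluorescence (ex 535/em 590 nm). Endogenous PDE-IV was targeted. Compounds were tested at up to 22.9 uM final; RO 20-1724 100 uM served as control.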

[4] = qHTS Assay for Identification of Small Molecule Agonists for Thrombopoietin (TPO) Signaling Pathway (AID 917); also: % is scaled to controls: 0 for no effect and ±100 for the full control effect
Method in brief: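 Reporter: GpIIb promoter–luciferase in murine Ba/F3 expressing human TPO receptor. Pre-starved of IL-3 overnight; compounds with 26 pM TPO, 24 hrs, 37 C/5% CO2; luminescence read.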

[5] = molecular target: Muscarinic acetylcholine receptor M1 (Rattus norvegicus) (UniProt P08482); assay: qHTS Assay for Antagonists of Acetylcholine Muscarinic M1 Receptor: Kinetic Measurement of Intracellular Calcium Response (AID 943);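 also: Fluo-4 calcium signal as peak divided by basal fluorescence over 4 min; nearly all actives have a fitted effect of over 75% in size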
Method in brief: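 CHO cells stably expressing rat M1 were loaded with no-wash Fluo-4 dye for 1 h at 37C, pre-incubated 10 min with compound, then challenged with EC80 carbachol (100 nM final); kinetic calcium read 4 min, peak/basal ratio.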

[6] = molecular target: Pyruvate kinase (Leishmania mexicana) (UniProt Q27686); assay: qHTS Validation Assay for Inhibitors of Leishmania Mexicana Pyruvate Kinase (AID 945);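 also: 0% = DMSO only neutral control wells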
Method in brief: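 Luminescent ATP detection (PKLight) after a 1 h room-temperature reaction of 0.2 nM LmPYK E451W mutant with 0.5 mM PEP and 0.1 mM ADP at pH 7.2. Activity is normalized to DMSO-only control wells.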

[7] = molecular target: Pyruvate kinase PKM (Homo sapiens) (UniProt P14618); assay: qHTS Assay for Activators of Human Muscle Pyruvate Kinase (AID 954; active = well fitted curve in the direction sought with a large enough effect, not every such curve was filed as active;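 also: 0% = uninhibited enzyme and -100% = no enzyme or full thiadiazolimine inhibition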)
Method in brief: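 Enzyme was run at intermediate activity so both inhibitors and activators could be detected. ATP formed from ADP and PEP by 0.1 nM human PKM2 during a 1 h room-temperature incubation was quantified by coupled luciferase luminescence.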

[8] = molecular target: Alpha-galactosidase A (Homo sapiens) (UniProt P06280); assay: Counterscreen for Glucocerebrosidase Inhibitors: qHTS Assay for Human alpha-Galactosidase at pH 4.5 (AID 992); also: 0% is about no effect
Method in brief: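 Read-out is 4-methylumbelliferone fluorescence (365 nm excitation, 440 nm emission) after a pH 10 NaOH/glycine stop. Reactions held 2 nM enzyme and 80 uM substrate at pH 4.5 for 20 min at room temperature.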

[9] = molecular target: Glucocorticoid receptor (Homo sapiens) (UniProt P04150); assay: GR-GFP Redistribution (AID 450;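 active = compounds whose dose series gives a full or clear partial fitted curve of increased nuclear translocation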; also: potency is read from the fitted curve at half-maximal effect)
[10] = molecular target: Glucocorticoid receptor (Homo sapiens) (UniProt P04150); assay: GR-EFC Redistribution (AID 451; calls by dose curve; also: potency is read from the fitted curve at half-maximal effect); details: CHO-K1 GR-EFC translocation, beta-gal luminescence, 2 h
Method in brief: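 CHO-K1 cells expressing nuclear EA and GR-ED fragments of b-gal; compounds titrated up to 46 uM final, 2 h at 37 C. GR nuclear translocation read as complemented b-gal luminescence after 1 h RT detection.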

[11] = AP1 Signaling Pathway (AID 357; active = well fitted curve in either direction with a large enough effect, not every such curve was filed as active;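 also: ME-180 reporter cells stimulated with EGF at its EC50 level; % is scaled to controls: 0 for no effect and ±100 for the full control effect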); details: ME-180 AP-1-bla reporter, EGF-induced, beta-lactamase ratio, 5 h; at 17.2 µM (top of the series) unless noted
Method in brief: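 AP-1-bla ME-180 cells, Opti-MEM + 0.5% dialyzed FBS, plated overnight 37 °C. Cpd titration + EC50 EGF, 5 h 37 °C. CCF4 2.5 h RT; ex 405, em 460/530 ratio → %activity, AC50.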

[12] = qHTS Assay for Identification of Small Molecule Agonists for Hypoxia Response Element Signaling Pathway (AID 914; active = well fitted activation curve with a large enough effect in the signal ratio, with a control signal flat, not every such curve was filed as active; the % refers to the signal ratio; also: potency is read from the fitted curve at half-maximal effect); details: ME-180 (cervical carcinoma) HRE-bla reporter, beta-lactamase ratio, CoCl2, 17 h; activation: hits give high values
Method in brief: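 HRE-bla ME-180 cells, overnight plating in Opti-MEM with 0.5% dialyzed FBS; cpd titration + EC50 CoCl2, 17 h, 37 degrees Celsius; CCF4 2.5 h RT; 460/530 nm ratio; AC50.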

[13] = molecular target: Mitogen-activated protein kinase 10 (Mus musculus) (UniProt Q61831); assay: JNK3 AlphaScreen Assay (AID 530; active = well fitted curve in either direction with a large enough effect, not every such curve was filed as active;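 also: kinase came from lysate of stimulated human HepG2 cells; signal reports phosphorylation of biotinylated GST-cJun 1-79 at Ser73 with 10 µM ATP; % is scaled to controls: 0 for no effect and ±100 for the full control effect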)
Method in brief: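 qHTS format: compounds tested as titrations against IL-1beta/TNF-alpha-activated HepG2 lysate JNK3 with biotin-GST-cJun substrate and 10 uM ATP at room temperature. Loss of anti-phospho-cJun AlphaScreen signal indicates inhibition.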

[14] = molecular target: alpha-glucosidase (Oryza sativa, rice) (UniProt Q653V4); assay: Counterscreen for Glucocerebrosidase Inhibitors: qHTS Assay for Rice alpha-Glucosidase at pH 5.0 (AID 997);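 also: 0% = full activity with enzyme and -100% = basal without enzyme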
Method in brief: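 Rice alpha-glucosidase (4 nM final) with 400 uM 4-methylumbelliferyl-alpha-D-glucopyranoside in citrate buffer pH 5.0, 20 min at room temperature, stopped at pH 10; fluorescence 365/440 nm, compounds 0.7 nM–77 uM, AC50 from Hill fits.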

[15] = molecular target: Cytochrome P450 3A4 (Homo sapiens) (UniProt P08684); assay: qHTS Assay for Activators of Cytochrome P450 3A4 (AID 885); also: nearly all actives have a fitted effect of over 65% in size
Method in brief: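 Quantitative HTS format: compounds preincubated with 20nM human CYP3A4 and Luciferin-PPXE substrate at KM, reaction started by NADPH regeneration, stopped after 60 min, luciferase luminescence read 20 min later.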

[16] = molecular target: Cytochrome P450 2D6 (Homo sapiens) (UniProt P10635); assay: qHTS Assay for Inhibitors and Substrates of Cytochrome P450 2D6 (AID 891); also: potency is read from the fitted curve at half-maximal effect; nearly all actives have a fitted effect of over 60% in size
Method in brief: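 Human CYP2D6 (5 nM) with 30 uM Luciferin-ME EGE (at Km) in 100 mM KPO4, compound preincubated 10 min, then NADPH regeneration system for 60 min at room temperature. Luciferin read by luminescence; normalized to 1.43 uM quinidine.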

[17] = molecular target: Ubiquitin carboxyl-terminal hydrolase 1 (Homo sapiens) (UniProt O94782); assay: Inhibitors of USP1/UAF1: Pilot qHTS (AID 504865);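 also: rhodamine fluorescence freed from ubiquitin-rhodamine substrate followed over time; top concentration of the series differs between compounds; % is scaled to controls: 0 for no effect and ±100 for the full control effect; nearly all actives have a fitted effect of over 35% in size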
Method in brief: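 Deubiquitinase activity followed as kinetic rhodamine fluorescence release from 150 nM Ub-Rho. 1 nM USP1/UAF1 with compound, after 15 min room-temperature preincubation, in HEPES pH 7.8 buffer containing TCEP, EDTA, BSA and Tween-20.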

[18] = molecular target: DNA dC->dU-editing enzyme APOBEC-3G (Homo sapiens) (UniProt Q9HC16); assay: qHTS for inhibitors of Vif-A3G interactions: Validation (AID 588379); also: 0% is about no effect
Method in brief: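 HeLa cells stably expressing Vif and A3G-eYFP, 700 cells/well, incubated overnight at 37 deg C, then exposed to compound overnight at 37 deg C. Inhibition of Vif-mediated degradation read as increased yellow fluorescence (Ex 488/Em 500-530) by laser-scanning cytometry.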

Sequence of Cytochrome P450 1A2 (Homo sapiens) (P05177 whole entry, looked up): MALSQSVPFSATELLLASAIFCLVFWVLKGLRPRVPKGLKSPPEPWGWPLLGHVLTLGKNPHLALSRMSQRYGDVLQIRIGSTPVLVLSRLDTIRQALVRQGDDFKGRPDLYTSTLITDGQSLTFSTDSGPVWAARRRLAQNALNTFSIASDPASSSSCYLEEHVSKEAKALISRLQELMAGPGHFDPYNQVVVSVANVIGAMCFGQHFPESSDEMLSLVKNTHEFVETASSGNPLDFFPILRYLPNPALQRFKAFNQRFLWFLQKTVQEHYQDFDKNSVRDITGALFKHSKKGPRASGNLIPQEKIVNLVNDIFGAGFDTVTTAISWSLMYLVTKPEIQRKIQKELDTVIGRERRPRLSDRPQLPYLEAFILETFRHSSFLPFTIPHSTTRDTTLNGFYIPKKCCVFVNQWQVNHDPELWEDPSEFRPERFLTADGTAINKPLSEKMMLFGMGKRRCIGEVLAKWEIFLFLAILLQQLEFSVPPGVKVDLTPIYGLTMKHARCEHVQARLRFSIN
Sequence of Glucocorticoid receptor (Homo sapiens) (P04150 whole entry, looked up, the tested form may be a part): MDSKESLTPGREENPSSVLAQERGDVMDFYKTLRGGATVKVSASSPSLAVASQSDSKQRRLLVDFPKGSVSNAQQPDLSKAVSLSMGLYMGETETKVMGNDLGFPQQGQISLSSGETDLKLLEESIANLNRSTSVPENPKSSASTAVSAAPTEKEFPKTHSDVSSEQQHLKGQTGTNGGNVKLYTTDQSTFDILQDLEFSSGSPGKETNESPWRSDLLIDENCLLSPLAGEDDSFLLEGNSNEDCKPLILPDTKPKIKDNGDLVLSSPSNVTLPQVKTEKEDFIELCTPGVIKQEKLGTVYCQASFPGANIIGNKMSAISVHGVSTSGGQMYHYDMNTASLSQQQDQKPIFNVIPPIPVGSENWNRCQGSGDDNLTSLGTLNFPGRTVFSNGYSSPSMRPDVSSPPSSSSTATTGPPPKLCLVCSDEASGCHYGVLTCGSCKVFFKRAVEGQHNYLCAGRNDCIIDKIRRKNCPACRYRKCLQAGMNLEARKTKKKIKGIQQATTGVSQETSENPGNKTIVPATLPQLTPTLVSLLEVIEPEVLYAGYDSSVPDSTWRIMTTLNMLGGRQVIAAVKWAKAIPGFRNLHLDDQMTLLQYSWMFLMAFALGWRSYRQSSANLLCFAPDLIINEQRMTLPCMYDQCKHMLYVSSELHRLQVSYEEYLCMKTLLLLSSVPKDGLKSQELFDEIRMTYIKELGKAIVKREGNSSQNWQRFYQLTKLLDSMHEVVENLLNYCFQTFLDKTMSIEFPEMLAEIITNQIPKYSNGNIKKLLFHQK
Sequence of 3',5'-cyclic-AMP phosphodiesterase 4B (Homo sapiens) (Q07343 whole entry, looked up): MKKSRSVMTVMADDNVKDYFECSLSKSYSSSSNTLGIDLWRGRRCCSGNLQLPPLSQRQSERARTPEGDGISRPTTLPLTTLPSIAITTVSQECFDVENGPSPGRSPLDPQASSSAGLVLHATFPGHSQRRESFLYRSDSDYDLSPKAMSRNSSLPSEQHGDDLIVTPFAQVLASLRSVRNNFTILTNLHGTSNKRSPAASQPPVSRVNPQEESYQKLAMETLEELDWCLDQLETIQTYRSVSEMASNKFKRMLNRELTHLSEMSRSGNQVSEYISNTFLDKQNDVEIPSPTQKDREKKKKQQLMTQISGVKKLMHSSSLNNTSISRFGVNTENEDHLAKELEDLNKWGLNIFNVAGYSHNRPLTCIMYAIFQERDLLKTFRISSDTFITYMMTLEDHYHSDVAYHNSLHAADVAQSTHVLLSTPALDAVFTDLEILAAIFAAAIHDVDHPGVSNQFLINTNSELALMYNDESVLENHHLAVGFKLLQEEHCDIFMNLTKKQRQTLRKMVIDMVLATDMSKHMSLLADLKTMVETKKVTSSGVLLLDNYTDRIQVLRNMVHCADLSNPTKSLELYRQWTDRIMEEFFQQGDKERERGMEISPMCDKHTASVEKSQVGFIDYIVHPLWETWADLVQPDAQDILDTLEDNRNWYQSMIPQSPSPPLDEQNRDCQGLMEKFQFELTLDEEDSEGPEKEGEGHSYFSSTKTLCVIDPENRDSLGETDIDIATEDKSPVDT
Sequence of Alpha-galactosidase A (Homo sapiens) (P06280 whole entry, looked up): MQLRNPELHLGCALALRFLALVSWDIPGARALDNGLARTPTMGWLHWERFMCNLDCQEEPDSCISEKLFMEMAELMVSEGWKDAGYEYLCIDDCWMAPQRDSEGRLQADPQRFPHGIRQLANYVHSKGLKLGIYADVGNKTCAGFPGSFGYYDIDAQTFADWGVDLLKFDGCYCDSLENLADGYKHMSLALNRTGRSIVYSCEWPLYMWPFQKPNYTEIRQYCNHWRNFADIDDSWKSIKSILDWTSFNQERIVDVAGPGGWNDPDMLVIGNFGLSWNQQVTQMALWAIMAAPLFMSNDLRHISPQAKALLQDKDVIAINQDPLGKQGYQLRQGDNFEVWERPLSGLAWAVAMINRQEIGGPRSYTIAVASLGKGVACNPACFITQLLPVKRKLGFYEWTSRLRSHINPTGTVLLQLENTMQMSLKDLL
Sequence of Pyruvate kinase (Leishmania mexicana) (Q27686 2-499 E452W): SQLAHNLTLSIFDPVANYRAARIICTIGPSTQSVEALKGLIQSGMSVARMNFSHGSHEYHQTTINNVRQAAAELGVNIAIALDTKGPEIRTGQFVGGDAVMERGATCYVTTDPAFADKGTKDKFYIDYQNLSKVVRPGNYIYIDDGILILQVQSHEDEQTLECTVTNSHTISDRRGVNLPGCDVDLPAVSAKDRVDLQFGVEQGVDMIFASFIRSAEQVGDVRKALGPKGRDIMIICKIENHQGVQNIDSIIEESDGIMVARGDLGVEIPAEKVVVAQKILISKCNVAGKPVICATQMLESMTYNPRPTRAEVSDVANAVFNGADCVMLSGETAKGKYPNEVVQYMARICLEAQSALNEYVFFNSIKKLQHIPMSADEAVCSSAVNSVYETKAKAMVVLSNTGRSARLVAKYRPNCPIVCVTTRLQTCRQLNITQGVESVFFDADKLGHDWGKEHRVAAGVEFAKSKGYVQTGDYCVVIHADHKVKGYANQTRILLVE
Sequence of Muscarinic acetylcholine receptor M1 (Rattus norvegicus) (P08482 whole entry, looked up): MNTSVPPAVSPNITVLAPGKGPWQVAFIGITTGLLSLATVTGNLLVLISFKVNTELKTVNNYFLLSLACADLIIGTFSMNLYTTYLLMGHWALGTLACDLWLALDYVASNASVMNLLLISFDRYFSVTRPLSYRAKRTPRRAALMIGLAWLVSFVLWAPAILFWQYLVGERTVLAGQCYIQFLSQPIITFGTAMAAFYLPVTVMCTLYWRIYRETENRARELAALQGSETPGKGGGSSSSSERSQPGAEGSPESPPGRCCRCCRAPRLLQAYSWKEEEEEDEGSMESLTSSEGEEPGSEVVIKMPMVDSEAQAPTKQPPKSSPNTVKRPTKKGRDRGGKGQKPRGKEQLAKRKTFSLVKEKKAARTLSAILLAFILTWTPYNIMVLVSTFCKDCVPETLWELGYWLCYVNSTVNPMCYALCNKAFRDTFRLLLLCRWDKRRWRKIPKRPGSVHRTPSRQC
Sequence of Pyruvate kinase PKM (Homo sapiens) (P14618 whole entry, looked up): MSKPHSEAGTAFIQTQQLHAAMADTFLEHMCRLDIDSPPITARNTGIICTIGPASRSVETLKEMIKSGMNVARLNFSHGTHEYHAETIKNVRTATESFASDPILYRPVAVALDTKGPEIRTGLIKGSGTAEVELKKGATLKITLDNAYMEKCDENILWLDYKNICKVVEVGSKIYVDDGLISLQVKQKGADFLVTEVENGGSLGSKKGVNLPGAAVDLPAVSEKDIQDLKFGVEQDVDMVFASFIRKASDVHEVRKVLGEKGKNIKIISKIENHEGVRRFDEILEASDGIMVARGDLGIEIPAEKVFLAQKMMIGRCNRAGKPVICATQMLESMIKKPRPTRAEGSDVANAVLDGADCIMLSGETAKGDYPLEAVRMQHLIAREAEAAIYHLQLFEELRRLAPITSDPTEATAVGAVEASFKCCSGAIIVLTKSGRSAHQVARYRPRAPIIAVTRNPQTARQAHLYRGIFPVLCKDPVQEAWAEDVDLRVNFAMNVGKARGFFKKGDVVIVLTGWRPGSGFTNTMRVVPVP
Sequence of DNA dC->dU-editing enzyme APOBEC-3G (Homo sapiens) (Q9HC16 whole entry, looked up): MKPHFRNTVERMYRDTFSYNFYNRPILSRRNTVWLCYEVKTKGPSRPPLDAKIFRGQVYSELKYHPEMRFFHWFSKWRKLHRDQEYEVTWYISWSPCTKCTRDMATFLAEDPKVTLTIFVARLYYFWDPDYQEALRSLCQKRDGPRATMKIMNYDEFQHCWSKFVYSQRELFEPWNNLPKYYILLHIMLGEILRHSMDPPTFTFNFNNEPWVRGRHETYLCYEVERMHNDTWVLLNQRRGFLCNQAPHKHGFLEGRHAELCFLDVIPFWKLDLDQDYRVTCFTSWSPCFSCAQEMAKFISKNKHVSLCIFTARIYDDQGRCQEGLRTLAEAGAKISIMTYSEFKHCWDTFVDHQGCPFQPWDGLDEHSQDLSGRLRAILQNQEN
Sequence of Cytochrome P450 2D6 (Homo sapiens) (P10635 whole entry, looked up): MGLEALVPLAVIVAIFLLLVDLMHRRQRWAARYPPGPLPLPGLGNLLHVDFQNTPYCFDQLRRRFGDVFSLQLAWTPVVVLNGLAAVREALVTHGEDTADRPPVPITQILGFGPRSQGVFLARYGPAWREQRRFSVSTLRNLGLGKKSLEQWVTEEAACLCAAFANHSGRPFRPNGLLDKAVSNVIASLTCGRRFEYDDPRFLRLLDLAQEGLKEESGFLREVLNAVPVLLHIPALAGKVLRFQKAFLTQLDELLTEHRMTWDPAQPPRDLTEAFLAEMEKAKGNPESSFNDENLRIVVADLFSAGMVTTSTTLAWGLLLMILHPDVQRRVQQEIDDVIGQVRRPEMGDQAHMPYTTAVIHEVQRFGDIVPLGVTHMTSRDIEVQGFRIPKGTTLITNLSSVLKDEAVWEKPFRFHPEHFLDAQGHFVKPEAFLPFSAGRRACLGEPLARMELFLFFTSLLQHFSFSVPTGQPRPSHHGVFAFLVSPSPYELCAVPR

Cc1cc(C)c(/C=C2/C(=O)Nc3ccccc32)[nH]1
inactive: activity, negative = inhibition [2] -25.4% [at 38 µM] | Potency [3] | Potency [4] | Potency [5] | Potency [6] | outcome [7] | outcome [8]
active: Potency [1] 0.794 µM

COc1cccc2c1C(=O)c1c(O)c3c(c(O)c1C2=O)C[C@](O)(C(=O)CO)C[C@H]3O[C@@H]1C[C@H](N)[C@H](O)[C@H](C)O1
inactive: Potency [1] | Potency [9] > 20.6 µM | Potency [10] > 20.6 µM | Potency [3]
active: activity, negative = inhibition [2] 92.4% [activator]

CN(C)c1ccc(-c2nn3c(-c4ccc(Cl)cc4)nnc3s2)cc1
inactive: activity change, negative = inhibition [11] 21.4% | Potency [9] > 20.6 µM
active: Potency [12] 10 µM

Cc1ccccc1-c1nn2c(-c3ccccc3)nnc2s1
inactive: activity change, negative = inhibition [11] -18% | Potency [9] > 20.6 µM

CCCCC[C@H](O)c1cccc(OCc2ccc3ccccc3n2)c1
inactive: activity, negative = inhibition [2] -0.505% [at 38 µM] | Potency [9] > 46 µM | Potency [10] > 46 µM | Potency [13] | Potency [4] | Potency [5] | Potency [6] | outcome [7] | outcome [8] | outcome [14]
active: Potency [1] 0.794 µM

CN(CCc1ccc(Cl)c(Cl)c1)CCN1CCCCCC1
inactive: Potency [9] > 46 µM | Potency [10] > 46 µM | Potency [13] | Potency [15] | Potency [17] | outcome [18]
active: Potency [1] 31.6 µM | Potency [16] 0.126 µM
